The structures appear in SMILES notation. Entries with a potency or affinity are not part of this list.

The assay deals with Klebsiella pneumoniae. To be noted: Concentration 32 ug.mL-1;; ASSAY_TEST Inhibition of Bacterial Growth; detection method Absorption (OD600); MEDIA CAMHB; plate type 384well; NBS; CORNING #3640; time 18 hr.
`COc1ccc(NC(=O)Cn2nc3ccc(SC4CCCCC4)nn3c2=O)cc1OC`: the Inhibition (in general, the change of the read-out against control, counted positive when it falls) is 8.74%.
Next, `Cc1cccc(NC(=O)CSc2nnc3ccc(C(=O)Nc4cccc(F)c4)cn23)c1`: 11.26%.
As to `CCc1cccc(NC(=O)Cn2nc3c(SC4CCCCC4)nccn3c2=O)c1`, the Inhibition is recorded as 3.05%.
Next, `CC(C)NC(=O)CSc1nnc2c(=O)n(Cc3ccc(F)cc3)ccn12`: 4.17%.
Take `Cc1ccc(Oc2nccn3c(=O)n(CC(=O)Nc4ccccc4C(F)(F)F)nc23)cc1`: the Inhibition came out at 6.49%.
Take `Cc1ccccc1CN(c1ccc(C(C)C)cc1)S(=O)(=O)c1cccn2c(C)nnc12`: the Inhibition is given as 8.89%.
For `Cc1ccc(CN(c2cccc(F)c2)S(=O)(=O)c2ccc3nnc(C)n3c2)cc1`, the Inhibition is -4.46%.
Turning to `CCOc1ccc(C(=O)CSc2nnc3c(=O)n(-c4ccc(F)cc4)ccn23)cc1`, the Inhibition is 4.99%.
As for `COc1cccc(NC(=O)Cn2nc3c4cc(-c5ccc(Cl)cc5)nn4ccn3c2=O)c1`, the Inhibition was found to be 8.34%.
`COc1ccc(Cl)cc1NC(=O)CSc1nc2ccccc2n2c(C(C)C)nnc12`: the Inhibition was -0.34%.
As to `O=C(Cn1nc2c(Oc3ccccc3)nccn2c1=O)Nc1ccc2c(c1)OCO2`, the Inhibition amounted to 4.55%.
To `COc1cccc(CN(c2ccc(F)cc2)S(=O)(=O)c2ccc3nnc(C)n3c2)c1` belongs 7.98%.
For the compound `CC(C)c1ccc(N(Cc2cc(F)cc(F)c2)S(=O)(=O)c2cccn3cnnc23)cc1`, the Inhibition was determined as 4.84%.
For the compound `Cc1ccc(Sc2nccn3c(=O)n(CC(=O)Nc4ccc(Br)cc4)nc23)c(C)c1`, the Inhibition was found to be 5.96%.
Take `CCCCOc1ccc(-c2cc3c4nnc(SCC(=O)Nc5ccccc5Cl)n4ccn3n2)cc1`: the Inhibition is 5.58%.
As for `COc1cccc(Oc2nccn3c(=O)n(CC(=O)Nc4cccc(Br)c4)nc23)c1`, the Inhibition was determined as 6.87%.
For the compound `Cc1ccc(C)c(CN(c2ccc(F)c(F)c2)S(=O)(=O)c2cccn3cnnc23)c1`, the Inhibition was -0.76%.
Next, `Cc1ccccc1CN(c1cccc(F)c1)S(=O)(=O)c1ccc2nncn2c1`: 6.25%; `CSc1ccc(CNC(=O)Cn2nc3c(N4CCN(c5ccccc5)CC4)nccn3c2=O)cc1`: 15.47%; `CC(C)c1ccc(NC(=O)CSc2nc3ccccc3n3cnnc23)cc1`: 3.82%.
In the case of `O=C(CCc1nnc2c3cc(-c4ccc(F)cc4)nn3ccn12)N1CCC(Cc2ccccc2)CC1`, the Inhibition worked out at 4.22%.
On to `Cc1[nH]c2ccccc2c1C(=O)CSc1nnc2c(=O)n(-c3ccccc3)ccn12`, for which the Inhibition is 21.07%.
Consider `CCOc1ccc(NC(=O)Cn2nc3c(N4CCCC(C)C4)nccn3c2=O)cc1` (stereo not given), for which the Inhibition is given as 13.07%.
In the case of `CCc1nnc2c(S(=O)(=O)N(Cc3cccc(F)c3)c3ccc(C)c(C)c3)cccn12`, the Inhibition turned out to be 12.58%.
Turning to `COc1ccc(CN(c2ccc(F)cc2)S(=O)(=O)c2ccc3nnc(C)n3c2)cc1F`, the Inhibition came out at 2.68%.
For `Cc1cccc(N(C)C(=O)Cn2nc3cc(C)nc(Nc4ccc(C)c(F)c4)n3c2=O)c1`, the Inhibition is listed as 20.18%.
On to `Cc1cccc(Oc2nccn3c(=O)n(CC(=O)Nc4cccc(C(F)(F)F)c4)nc23)c1C`, for which the Inhibition turned out to be 9.81%.
On to `O=C(CSc1nnc2c3cc(-c4ccccc4)nn3ccn12)NCc1ccc(Cl)cc1`, for which the Inhibition is reported as 14.11%.
Consider `Cc1c(Cl)cccc1-n1ccn2c(=O)n(Cc3ccc(Cl)cc3)nc2c1=O`, for which the Inhibition worked out at 2.87%.
In the case of `CCCCOc1ccc(-c2cc3c4nnc(SCC(=O)Nc5ccc(OC)cc5)n4ccn3n2)cc1`, the Inhibition is on record as 6.75%.
In the case of `COc1cccc(CN(c2cccc(C)c2)S(=O)(=O)c2ccc3nnc(C)n3c2)c1`, the Inhibition worked out at 4.27%.
To `O=C(CSc1nnc2c(=O)n(-c3cccc(F)c3)ccn12)NCCc1ccccc1` belongs -3.34%; to `CC(C)CCNC(=O)CSc1nnc2c(=O)n(Cc3ccc(F)cc3)ccn12`, 4.54%; to `Cc1ccc(-c2ccc3nnc(CCC(=O)N4CCN(C(=O)c5ccco5)CC4)n3n2)cc1C`, 19.25%.
Next, `O=C(Cn1nc2ccc(-c3ccccc3)nn2c1=O)Nc1ccc(F)cc1`: 7.53%; `COc1ccccc1NC(=O)Cn1nc2c(SCc3ccc(Cl)cc3)nccn2c1=O`: 9.59%.
To `Cc1ccc(Oc2nccn3c(=O)n(CC(=O)Nc4ccc(C)cc4Br)nc23)cc1` belongs 1.71%; to `O=c1c2sccc2n2c(=O)n(Cc3cccc(C(F)(F)F)c3)nc2n1Cc1cccs1`, 15.22%.
Consider `COc1ccccc1NC(=O)Cn1nc2c3cc(-c4ccc(C)c(C)c4)nn3ccn2c1=O`, for which the Inhibition was determined as 17.54%.
Consider `CC(=O)c1ccc(NC(=O)Cn2nc3ccc(-c4ccccc4)nn3c2=O)cc1`, for which the Inhibition is 10.95%.

Values taken from ChEMBL document CHEMBL4513146, “CO-ADD screening of Karazin Kharkiv National University (Ukraine) compounds”.
